From PubChem BioAssay AID1458 (National Center for Advancing Translational Sciences (NCATS), 2008)
In all, about 210,000 compounds went through this assay and about 5,900 (2.8%) were called active. Another 5% or so got no clear call; they are omitted. Calls follow the shape of the dose curve; as a rule, active = well fitted activation curve with a large enough effect; inconclusive = small, poorly fitted or top-dose-only effect; inactive = no such curve, though single readings can be large or run the other way. What follows is part of a selection rich in actives, with near analogues and random picks from the rest.

Assay: qHTS Assay for Enhancers of SMN2 Splice Variant Expression; also: nearly all actives have a fitted effect of over 55% in size; as to activity change, positive = activation: % of control where 0% means no effect
Conditions: HEK293 SMN2-luciferase splicing reporter, luminescence, 30-36 h; series mostly up to 46.1 µM; activity change, positive = activation: at the top concentration
Outline: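 HEK293 cells carry an SMN2 minigene-luciferase reporter in which exon 7 inclusion puts luciferase in frame. Cells were seeded at 2000 cells/well, attached for 10-12 hours, then exposed to compounds for 30-36 hours at 37C before ONE-Glo luminescence.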
Potency is read from the fitted curve at half-maximal effect.

| SMILES | activity change, positive = activation | Potency |
| --- | --- | --- |
| Oc1ccccc1N1CCN(C(=S)NCc2ccccc2)CC1 | -7.35% (inactive) | – |
| Cc1ccc(-n2cc3ccc([N+](=O)[O-])cc3n2)cc1 | – | 1.26 µM (active) |
| Cc1ccccc1NC(=O)Cn1c(=O)n(CCc2ccccc2)c(=O)c2ccccc21 | -3.15% (inactive) | – |
| CN(Cc1ccccc1)C(=O)c1cc2c(=O)n(C)c3ccccc3c2s1 | -7.18% (inactive) | – |
| COc1ccc(N2CCN(C(=O)CSc3ncnc4c3cnn4-c3ccc(OC)cc3)CC2)cc1 | -25.5% (inactive) | – |
| CCc1ccc(C2CC(=O)c3c([nH]c(C(=O)OCc4ccc(C)cc4)c3C)C2)cc1 (stereo not drawn) | 6.39% (inactive) | – |
| Cc1ccc(NS(=O)(=O)c2ccc3c(c2)CC(=O)N3)cc1Cl | -6.22% (inactive) | – |
| COCCNc1nc(N)c([N+](=O)[O-])c(NCCO)n1 | 19.4% (inactive) | – |
| O=C(Nc1nncs1)c1ccccc1NS(=O)(=O)c1cccs1 | -4.37% (inactive) | – |
| Cn1ncc(Br)c1C(=O)NCc1cccs1 | 2.37% (inactive) | – |
| OC(COc1ccc2ccccc2c1)CN1CCOCC1 (stereo not drawn) | – | 14.1 µM (active) |
| c1ccc(CSc2nnc(-c3ccco3)c(-c3ccco3)n2)cc1 | -1.17% (inactive) | – |
| CCOc1ccc2c(c1)C(c1ccc(C)cc1)=NNC(c1ccc(C)cc1)=N2 | – | 12.6 µM (active) |
| Cc1cccc(Cn2c(SCc3ccc(C(=O)N4CCC(C)CC4)cc3)nc3ccncc32)c1 | -22% (inactive) | – |
| CC(=O)c1nn(-c2cccc(Br)c2)cc1C(=O)c1cccc2ccccc12 | -21.6% (inactive) | – |
| CCCCOc1ccc(C(=O)NCc2ccco2)cc1 | -27% (inactive) | – |
| CCC(C)(C)NC(=O)C(c1cccn1C)N(Cc1ccc(C)cc1)C(=O)Cn1nnc2ccccc21 (stereo not drawn) | – | 15.8 µM (active) |
| Cc1ccc(CNC(=O)CCc2c(C)nc3nc(CNC(=O)OC(C)(C)C)nn3c2C)cc1 | -8.75% (inactive) | – |
| Cc1ccc2nc3c(cc(C(=O)NC4CCCCC4)c(=N)n3C(C)C)c(=O)n2c1 | -15% (inactive) | – |
| Cc1cc(C)cc(OCC(=O)Nc2ccc(S(=O)(=O)Nc3ccccn3)cc2)c1 | -4.75% (inactive) | – |
| CCc1ccc(-c2nnn(Cc3nc4ccccc4s3)n2)cc1 | -8.76% (inactive) | – |
| COC(=O)c1ccc(NC(=O)c2cccc3c2C(=O)N(C2CCCCC2)C3)cc1 | -3.88% (inactive) | – |
| CCOc1ccc2nc(N3CCC(C(=O)Nc4cc(C)ccc4C)CC3)sc2c1 | 4.51% (inactive) | – |
| COc1ccc(S(=O)(=O)N(C)C)cc1NC(=O)CSc1ncccn1 | 1.93% (inactive) | – |
| O=C(Nc1nnc(SCc2ccccc2)s1)c1ccco1 | 39.9% (inactive) | – |
| CCOC(=O)Cc1ccc(NC(=O)Nc2c[nH]c(=O)[nH]c2=O)cc1 | -3.88% (inactive) | – |

| SMILES | activity change, positive = activation | Potency |
| --- | --- | --- |
| CCOC(=O)CSc1nnc(-c2cccc(Br)c2)o1 | -5.07% (inactive) | – |
| Cc1ccc(S(=O)(=O)NCC(=O)N(CC(=O)NC(C)(C)C)Cc2cccs2)cc1 | 2.37% (inactive) | – |
| CCOc1ccc(-n2c(C)nc3c(cnn3-c3ccc(C)cc3)c2=O)cc1 | 8.1% (inactive) | – |
| CCOC(=O)C1CCCN(C(=O)Cn2ncc3c(C)n(Cc4ccc(F)cc4)c(C)c3c2=O)C1 (stereo not drawn) | -22.8% (inactive) | – |
| CC(=O)c1ccc(NC(=S)NC(=O)CC(C)C)cc1 | – | 7.94 µM (active) |
| CCOC(=O)N1CCC(NC(=O)c2ccc3nc(N4CCOCC4)sc3c2)CC1 | -24.2% (inactive) | – |
| CSc1ccccc1-c1nnc(-c2ccc(Cl)cc2)o1 | – | 14.1 µM (active) |
| COc1ccc(CNC(=O)Cn2nnc(-c3ccc(S(C)(=O)=O)cc3)n2)cc1 | -2.53% (inactive) | – |
| Cc1ccc(OCC(=O)Nc2ccc(S(=O)(=O)Nc3ccccn3)cc2)cc1 | 0.0786% (inactive) | – |
| COc1ccc(OC)c(/C=C/C(=O)OCC(=O)Nc2ccc3c(c2)OCCO3)c1 | -0.868% (inactive) | – |
| CCOCCCNC(=O)c1c(NC(=O)Cc2coc3c(C)c(C)ccc23)sc2c1CCC2 | 1.11% (inactive) | – |
| COC(=O)N1C(/C=C/C=C/c2ccc(OC)cc2)=Cc2ccccc2C1CC(C)=O (stereo not drawn) | -7.94% [at 9.22 µM] (inactive) | – |
| Oc1ccccc1-c1nc2ccc(Cl)cn2c1Nc1ccc2c(c1)OCCO2 | -1.05% (inactive) | – |
| CC(C)c1nc(-c2ccccn2)no1 | -5.04% (inactive) | – |
| COc1cccc(C(=O)Nc2cc3c(cc2Br)OCCCO3)c1 | – | 10 µM (active) |
| COc1cc(Cl)c(C)cc1NC(=O)CCc1nc2cccnc2n1Cc1cccs1 | -6.37% (inactive) | – |
| CCOC(=O)c1sc2nc(SC)nc(-c3ccccc3)c2c1N | -19.5% (inactive) | – |
| COc1ccc(CCNCc2c(C(=O)O)c(C)n(Cc3cccc(C)c3)c2C)cc1OC | 2.2% (inactive) | – |
| Cc1ccc(Nc2nnc(SCC(=O)c3cc4ccccc4o3)s2)cc1C | – | 12.6 µM (active) |
| COc1ccc(/C=N/NC(=O)c2cccc(C(F)(F)F)c2)cc1 | 2.79% (inactive) | – |
| CCSc1nnc(-c2cc3c(s2)-c2ccccc2CC3)o1 | – | 15.8 µM (active) |
| CCOc1cccc(C(=O)Nc2cccnc2)c1 | 7.59% (inactive) | – |
| CCOC(=O)c1ccc(NC(=O)Cn2c(=O)n(-c3ccc(C)cc3)c(=O)c3c2cnn3C)cc1 | -2.66% (inactive) | – |
| COc1cccc(-c2cc(C(=O)N3CCN(c4ccccc4OC)CC3)no2)c1 | -3.29% (inactive) | – |
| Cc1ccc2cc3cc(C(=O)N4CCCCCC4)oc3nc2c1 | – | 5.01 µM (active) |
| Cc1occc1C(=O)Nc1cccc(Cn2cccn2)c1 | -12.3% (inactive) | – |

| SMILES | activity change, positive = activation | Potency |
| --- | --- | --- |
| Cc1ccc2cccc(NC(=O)c3cccc4ccccc34)c2n1 | -1.04% (inactive) | – |
| O=[N+]([O-])c1ccccc1NCc1ccccc1Cl | -8.19% (inactive) | – |
| CCCn1c(=N)n(CC(O)COc2ccccc2OC)c2ccccc21 (stereo not drawn) | -15.6% (inactive) | – |
| COc1ccc(NC(=O)CNC(=O)Cn2ccc3ccccc3c2=O)c(OC)c1 | 14.1% (inactive) | – |
| CCN(CC)c1ccc(C2C(C(N)=O)=C(C)Nc3nc(SCc4ccccc4)nn32)cc1 (stereo not drawn) | 7.44% (inactive) | – |
| COc1ccccc1NC(=O)c1sc2nc(C)c(C(=O)Nc3ccc(Cl)cc3)c(-c3ccc(Br)cc3)c2c1N | 12.3% (inactive) | – |
| CCN(CC)c1cc(NC2CCCCC2)c2c3c(onc13)-c1ccccc1C2=O | -17.3% (inactive) | – |
| Cc1cc(-c2ccccc2)n2nc(C)c(-c3ccccc3)c2n1 | -18.7% (inactive) | – |
| CS(=O)(=O)N(C(=O)NC(=O)NC1CCS(=O)(=O)C1)C1CCCCC1 (stereo not drawn) | -4.22% (inactive) | – |
| CCC(=O)N1CCc2cc(S(=O)(=O)NC(Cc3ccccc3)C(=O)NCc3ccccc3)ccc21 (stereo not drawn) | -8.71% (inactive) | – |
| COc1ccc(-c2noc(CCC(=O)N(C)c3ccccc3C)n2)cc1 | -11.4% (inactive) | – |
| COc1cccc(-c2nc(CS(=O)(=O)CC(=O)NCCc3ccc(OC)c(OC)c3)c(C)o2)c1 | -49.1% (inactive) | – |
| COc1cc2[nH]c(=O)n(Cc3ccc(C(=O)NCc4ccc(C)cc4)cc3)c(=O)c2cc1OC | 12.5% (inactive) | – |
| O=C(Nc1cccnc1Cl)c1cc(-c2cccc(Cl)c2)on1 | 10.1% (inactive) | – |
| CCOc1ccc(NC(=O)N(CC(C)C)CC(C)C)cc1 | -13.7% (inactive) | – |
| COc1ccccc1N1CCN(C(=O)c2cn(-c3ccccc3)nc2-c2cccnc2)CC1 | – | 22.4 µM (active) |
| COc1ccccc1/C=C/c1nc(C#N)c(NC(C)c2ccccc2)o1 (stereo not drawn) | -1.39% (inactive) | – |
| COc1ccc(C2=NOC3(CC(=O)N(c4ccc(C)cc4)C3=O)C2)cc1 (stereo not drawn) | -1.53% (inactive) | – |
| Nn1c(SCC(=O)Nc2nccs2)nncc1=O | 22.1% (inactive) | – |
| CN(C)S(=O)(=O)c1ccc2oc(SCC(=O)Nc3ccccc3F)nc2c1 | – | 11.2 µM (active) |
| O=c1ccn([C@@H]2O[C@H](COP(=O)(O)OP(=O)(O)OP(=O)(O)O)[C@@H](O)[C@H]2O)c(=O)[nH]1 | -3.68% (inactive) | – |
| CN(Cc1ccccc1)C(=O)c1cn(C)c2ccc(S(=O)(=O)N(C)C3CCCCC3)cc2c1=O | -3.3% (inactive) | – |
| COc1ccccc1CNc1nc2ccc(Cl)cc2n2cnnc12 | -0.672% (inactive) | – |
| COc1ccc(CCNC(=O)c2cn(C)c3ccc(S(=O)(=O)N(C)C4CCCCC4)cc3c2=O)cc1OC | 3.49% (inactive) | – |
| CCCC(=O)Nc1nc2ccc(NC(=O)c3c(F)c(F)c(OC)c(F)c3F)cc2s1 | -26.8% (inactive) | – |
| COc1ccc(C(=O)CSc2nccc(=O)[nH]2)cc1 | -3.01% (inactive) | – |

| SMILES | activity change, positive = activation | Potency |
| --- | --- | --- |
| CCCCCC(=O)Nc1ccc2oc(-c3ccncc3)nc2c1 | -15.7% (inactive) | – |
| CCc1ccc2oc(-c3ccc(N)cc3)nc2c1 | – | 1 µM (active) |
| CC(C)C(=O)Nc1cccc(C(=O)Nc2ccc3c(c2)OCO3)c1 | – | 15.8 µM (active) |
| COc1ccc(C2(Nc3cccc(F)c3)C(=O)c3ccccc3C2=O)cc1 | 10.5% (inactive) | – |
| COc1ccc(Br)cc1C(=O)NC(=S)Nc1cc(-c2nc3ccccc3[nH]2)ccc1C | -3.02% [at 1.84 µM] (inactive) | – |
| CCc1ccc(S(=O)(=O)c2nnn3c2nc(NCc2ccccc2OC)c2cc(Cl)ccc23)cc1 | 1.15% (inactive) | – |
| COc1ccc(-c2nc3c(c(SCC(=O)Nc4ccc(C(=O)O)cc4)n2)Cc2ccccc2O3)cc1 | 26.4% (inactive) | – |
| Cc1cc(C(=O)OCC(=O)Nc2nnc(C(C)C)s2)c2ccccc2n1 | 10.4% [at 1.84 µM] (inactive) | – |
| C/C(Nc1ccc2oc(=O)ccc2c1)=C1/C(=O)CC2[C@@H]1C2(C)C (stereo partly drawn) | -1.26% (inactive) | – |
| Cc1ccc(C(=O)NC2CCN(C(=O)N3CCOCC3)CC2)cc1 | -9.36% (inactive) | – |
| Cc1ccc(Cc2nc(-c3cccc(C)c3)no2)cc1 | – | 11.2 µM (active) |
| O=C(Nc1ccc(Br)cn1)c1ccc([N+](=O)[O-])o1 | 9.38% (inactive) | – |
| Cc1[nH]c2ccccc2c1SCC(=O)Nc1nccs1 | – | 25.1 µM (active) |
| Clc1ccc(-c2nnc(SCc3nc4ccccc4s3)o2)cc1 | 32.9% (inactive) | – |
| CCc1ccc(NC(=O)c2sc3nc4c(cc3c2N)CN(CC)CC4)cc1 | -16.2% (inactive) | – |
| O=C(Cc1ccc(F)cc1)N/N=C/c1ccc2c(c1)OCO2 | – | 12.6 µM (active) |
| CCCCCn1c(=O)[nH]c2cc(C(=O)Nc3cc(C)cc(C)c3)ccc2c1=O | -0.402% (inactive) | – |
| O=C(Nc1ccccc1)c1ccc2nsnc2c1 | 14% (inactive) | – |
| O=C(CSCc1cccs1)N1CCCC1 | – | 12.6 µM (active) |
| O=C(CSc1nnc(-c2ccc([N+](=O)[O-])cc2)o1)Nc1ccccn1 | – | 3.16 µM (active) |
| COc1ccc(-c2csc(Nc3ccccn3)n2)cc1 | – | 2.24 µM (active) |
| COC(=O)c1ccc(C2C(C(=O)Nc3ccccc3)=C(C)Nc3nc4ccccc4n32)cc1 (stereo not drawn) | -7.04% (inactive) | – |
| CCOC(=O)c1sc(NC(=O)COc2ncnc3ccccc23)c(C(=O)OCC)c1C | -29.8% (inactive) | – |
| CCNC(=O)CSc1nc(-c2ccccc2)cs1 | 16.8% (inactive) | – |
| Cc1oc(-c2ccccc2F)nc1CN1CCC(C(=O)NCCc2ccc(Cl)cc2)CC1 | 8.98% (inactive) | – |
